Experiment [1] in a line: qHTS assay to identify small molecule antagonists of the vitamin D receptor (VDR) signaling pathway - cell viability counter screen (AID 743225). Note: nearly all actives have a fitted effect of over 50% in size. Note: potency is the fitted concentration of half-maximal effect. In outline: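 Luminescent cell viability (CellTiter-Glo) in VDR-bla HEK 293T cells after 16 h compound exposure at 37C in the presence of 3 nM final 1-alpha,25-dihydroxy vitamin D3.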
Experiment [2] in a line: qHTS assay to identify small molecule agonists of the endoplasmic reticulum stress response signaling pathway - cell viability counter screen (AID 1159517; calls by dose curve; note: nearly all actives have a fitted effect of over 50% in size; note: potency is the fitted concentration of half-maximal effect). In outline:
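ESRE-bla HeLa cells (1,500/well) were plated overnight at 37 C and exposed to compounds for 5 hr. After the 2 hr beta-lactamase substrate read, CellTiter-Glo went into the same wells, and luminescence was read after 30 min at room temperature.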

Experiment [3] in a line: qHTS assay to identify small molecule agonists of the RXR signaling pathway - cell viability counter screen (AID 1159529). Note: nearly all actives have a fitted effect of over 50% in size. Note: potency is the fitted concentration of half-maximal effect. In outline:
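Same-well viability check after the LiveBLAzer FRET read: CellTiter-Glo added, luminescence measured after 30 min at room temperature. Reporter HEK 293T cells had been treated with compounds for 16 hr following a 5 hr preincubation.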

A short description of experiment [4]: qHTS assay to identify small molecule antagonists of the retinoid-related orphan receptor gamma (ROR-gamma) signaling pathway - cell viability counter screen (AID 1159520). Note: nearly all actives have a fitted effect of over 50% in size. Note: potency is the fitted concentration of half-maximal effect. In outline:
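Cytotoxicity was read from cellular ATP (CellTiter-Glo luminescence) after 16 hr at 37 C with 1 uM doxycycline induction. The inducer was added 2 hr after compound transfer to Tet-on ROR gamma CHO cells.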

Experiment [5] can be described thus: qHTS assay to identify small molecule agonists of the AP-1 signaling pathway - cell viability counter screen (AID 1159525; calls by dose curve; note: nearly all actives have a fitted effect of over 55% in size; note: potency is the fitted concentration of half-maximal effect). Summed up: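 Intracellular ATP by Cell Titer Glo luminescence (30 min, RT) in the same ME-180 AP-1-bla wells after the 5 h compound exposure at 37 °C. Normalised to tetra n-octyl ammonium bromide and DMSO controls.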
Experiment [6] deals with Nuclear receptor ROR-gamma (Homo sapiens) (UniProt P51449). Put plainly: qHTS assay to identify small molecule antagonists of the retinoid-related orphan receptor gamma (ROR-gamma) signaling pathway (AID 1159521; note: nearly all actives have a fitted effect of over 50% in size; note: potency is the fitted concentration of half-maximal effect). In outline:
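CHO cells expressing RORγ under a TET-on promoter, luciferase under RORE control. Dox 1 uM final, 16 h; compounds added 2 h prior. Luminescence decrease measured.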

Experiment [7] in a line: qHTS assay to identify small molecule agonists of the AP-1 signaling pathway (AID 1159526; calls by dose curve; note: potency is the fitted concentration of half-maximal effect).
The target of experiment [8] is Retinoic acid receptor RXR-alpha (Homo sapiens) (UniProt P19793). In words: qHTS assay to identify small molecule agonists of the RXR signaling pathway (AID 1159527; calls by dose curve; note: nearly all actives have a fitted effect of over 35% in size). In outline: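 Beta-lactamase reporter assay, agonist format. Engineered HEK 293T line, charcoal-stripped FBS at 2%, overnight (16 hr) exposure, fluorescence at 460 and 530 nm after 405 nm excitation.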
Chain of Retinoic acid receptor RXR-alpha (Homo sapiens) (P19793 whole entry, looked up): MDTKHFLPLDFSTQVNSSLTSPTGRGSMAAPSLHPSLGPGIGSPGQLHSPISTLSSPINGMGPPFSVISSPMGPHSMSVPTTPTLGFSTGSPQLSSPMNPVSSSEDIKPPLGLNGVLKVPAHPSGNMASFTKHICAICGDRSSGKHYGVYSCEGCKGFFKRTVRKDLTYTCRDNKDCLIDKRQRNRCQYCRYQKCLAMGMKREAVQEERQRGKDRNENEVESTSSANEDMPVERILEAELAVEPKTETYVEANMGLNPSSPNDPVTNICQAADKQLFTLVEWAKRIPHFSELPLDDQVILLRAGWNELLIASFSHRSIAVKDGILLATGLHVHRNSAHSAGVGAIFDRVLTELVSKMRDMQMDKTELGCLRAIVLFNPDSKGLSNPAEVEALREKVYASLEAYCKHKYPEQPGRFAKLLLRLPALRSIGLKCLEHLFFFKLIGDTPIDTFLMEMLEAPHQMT

“And” between values parts separate entries of the source, which are not always exact repeats. Equal values may be shown once. Records with an inconclusive call do not appear. The source made the active and inactive calls. Unless noted, calls come from the whole dose curve; as a rule, active = well fitted curve in the direction sought with a large enough effect in the repeat runs; inconclusive = weak or mixed curves; inactive = no such curve, though single readings can be large; an effect the other way counts as inactive or inconclusive.

Consider `Oc1ccc(C2(c3ccc(O)cc3)CCCCC2)cc1`, for which the values for the Potency in experiment [1], in experiment [2] and in experiment [3] were 36.8 µM (active), 46.4 µM (active) and 36.8 µM (active), respectively.

As for `[Cd+2].[Cl-].[Cl-]`, the Potency is 8.78 µM (active) and 2.45 µM (active) in experiment [1]; 27.5 µM (active) in experiment [4]; 17.5 µM (active) and 24.5 µM (active) in experiment [3]. The Potency entry in experiment [2] and in experiment [5] was “inactive” in each case.

Consider `Clc1ccc(Oc2ccccc2)cc1`, for which the Potency result in experiment [4], in experiment [6], in experiment [5], in experiment [7] and in experiment [3] was “inactive” in each case. In experiment [8], the outcome was inactive.

For the compound `CCc1cc(C)cc(CC)c1-c1c(OC(=O)C(C)(C)C)n2n(c1=O)CCOCC2`, the Potency result in experiment [4], in experiment [6], in experiment [5] and in experiment [3] was “inactive” in each case. In experiment [8], the compound was called inactive.

In the case of `CC(=O)c1ccc(-c2ccccc2)cc1`, the Potency entry in experiment [4], in experiment [6], in experiment [5], in experiment [7] and in experiment [3] was “inactive” in each case. For the same compound, the call in experiment [8] was inactive.

Take `COP(N)(=S)OC`: the Potency entry in experiment [4], in experiment [6], in experiment [5], in experiment [7] and in experiment [3] was “inactive” in each case. Moreover, in experiment [8], the compound was called inactive.

Regarding `Cn1[nH]nnc1=S`, the Potency entry in experiment [4], in experiment [6], in experiment [5] and in experiment [3] was “inactive” in each case. In addition, the Potency in experiment [7] is 49 µM (active). The call in experiment [8] was inactive.

Consider `Nc1c(Oc2ccccc2)cc(O)c2c1C(=O)c1ccccc1C2=O`, for which the Potency result in experiment [4], in experiment [6], in experiment [5] and in experiment [3] was “inactive” throughout. For the same compound, in experiment [8], the compound was classed as inactive.

For the compound `O=C(NC(=O)c1c(F)cccc1F)Nc1cc(Cl)c(OC(F)(F)C(F)F)c(Cl)c1`, the Potency result in experiment [1], in experiment [4], in experiment [6], in experiment [5], in experiment [7] and in experiment [3] was “inactive” each time.

As for `SCc1ccco1`, the Potency result in experiment [4], in experiment [6], in experiment [5] and in experiment [3] was “inactive” in each case.

As for `CN(C)S(=O)(=O)N(SC(F)(Cl)Cl)c1ccccc1`, the Potency in experiment [1] was 27.5 µM (active); in experiment [4], 5.45 µM (active); in experiment [6] it was 4.86 µM (active); in experiment [5], 34.7 µM (active); in experiment [3] it was 21.9 µM (active).

Turning to `CC(=O)c1cc(C(C)(C)C)cc2c1CCC2(C)C`, the Potency result in experiment [1], in experiment [4], in experiment [6], in experiment [5] and in experiment [3] was “inactive” throughout.

`CCOP(=S)(OCC)SCCS(=O)(=O)CC`: the Potency entry in experiment [4], in experiment [6], in experiment [5], in experiment [7] and in experiment [3] was “inactive” each time. The result in experiment [8] was inactive.

For the compound `ClC1=C(Cl)C2(Cl)C3C(Cl)C(Cl)CC3C1(Cl)C2(Cl)Cl` (stereo not drawn), the Potency in experiment [1] is 54.8 µM (active) and 49 µM (active); in experiment [4], 68.4 µM (active); in experiment [6], 27.2 µM (active) and 61.1 µM (active); in experiment [5], 24.5 µM (active) and 34.7 µM (active); in experiment [3], 21.8 µM (active) and 21.9 µM (active).

For the compound `Oc1cccc(-c2ccccc2)c1`, the Potency result in experiment [4], in experiment [6], in experiment [5] and in experiment [3] was “inactive” in each case. Also, the compound was called inactive in experiment [8].

Consider `CCC(C)c1cc(C(C)(C)C)cc(-n2nc3ccccc3n2)c1O` (stereo not drawn), for which the Potency result in experiment [4], in experiment [6], in experiment [5], in experiment [7] and in experiment [3] was “inactive” throughout.

As for `N#Cc1ccccc1N`, the Potency result in experiment [4], in experiment [6], in experiment [5], in experiment [7] and in experiment [3] was “inactive” in each case. The compound was classed as inactive in experiment [8].

`Cc1ccc(C(=O)Cl)cc1`: the Potency result in experiment [4], in experiment [6], in experiment [5] and in experiment [3] was “inactive” each time. Besides, the result in experiment [8] was inactive.

Take `CC1(C)CN=C(NN=C(/C=C/c2ccc(C(F)(F)F)cc2)/C=C/c2ccc(C(F)(F)F)cc2)NC1`: the Potency in experiment [1] was 11 µM (active); in experiment [4] it was 24.3 µM (active); in experiment [6], 12.2 µM (active); in experiment [5], 43.6 µM (active); in experiment [3] it was 13.8 µM (active).

`Clc1ccc(COC(Cn2ccnc2)c2ccc(Cl)cc2Cl)cc1` (stereo not drawn): the Potency is 45.7 µM (active) and 48.8 µM (active) in experiment [1]; 45.3 µM (active) and 60.9 µM (active) in experiment [4]; 45.3 µM (active) and 30.5 µM (active) and 23.7 µM (active) in experiment [6]; 54.7 µM (active) and 23.9 µM (active) in experiment [5]; 32.3 µM (active) and 38.7 µM (active) in experiment [3].

For `O=C1C=CC(=O)c2ccccc21`, the Potency in experiment [4] is 3.44 µM (active); in experiment [6] it was 1.54 µM (active); in experiment [5], 15.5 µM (active); in experiment [3] it was 9.77 µM (active).

For `COS(=O)(=O)c1ccc(C)cc1`, the Potency result in experiment [4], in experiment [6], in experiment [5], in experiment [7] and in experiment [3] was “inactive” in each case. Also, in experiment [8], the compound was called inactive.

In the case of `CC(Cl)CN(C)C` (stereo not drawn), the Potency result in experiment [4], in experiment [6], in experiment [5] and in experiment [3] was “inactive” each time.

`NC(=O)CCl`: the Potency entry in experiment [4], in experiment [6], in experiment [5] and in experiment [3] was “inactive” in each case. Moreover, the result in experiment [8] was inactive.

For the origin of these results see PubChem BioAssay (Tox21).
